“And” between values parts separate entries of the source, which are not always exact repeats. Equal entries are not always repeated. A number with no mark means an inactive call. Records with an inconclusive call do not appear. The source made the active and inactive calls. Unless noted, cut-off not given; nearly all actives show AC50 up to about 30 µM.

Here are results for 17 compounds from PubChem BioAssay.

Test [1] can be described thus: viability loss in pontine glioma line – cell-based, SU-DIPG-XIII, MIPE4.0, CellTiter-Glo, qHTS, dose response (AID 1347061; cut-off not given, nearly all actives have AC50 up to about 37 µM;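 further: cells exposed to compound for 48 hours before readout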). The settings on record: CellTiter-Glo ATP luminescence. Background: ATP-based viability assays read luminescence as a measure of living cells.
Test [2] is described as follows: viability loss in pontine glioma line – cell-based, SU-DIPG-IV, MIPE4.0, CellTiter-Glo, qHTS, dose response (AID 1347063).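 Further: compound exposure lasted 48 hours before the viability readout.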 The settings on record: CellTiter-Glo ATP luminescence.
Test [3] can be described thus: viability loss in pontine glioma line – cell-based, SU-DIPG-XVII, MIPE5.0, CellTiter-Glo, qHTS, dose response (AID 1347060; cut-off not given, nearly all actives have AC50 up to about 26 µM;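 on AC50: cells exposed to compound for 48 hours before viability readout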). To be noted: CellTiter-Glo ATP luminescence.
Test [4] can be described thus: viability loss in pontine glioma line – cell-based, JHH-DIPG-1, MIPE4.0, CellTiter-Glo, qHTS, dose response (AID 1347062; cut-off not given, nearly all actives have AC50 up to about 27 µM). To be noted: JHH-DIPG-1 viability, CellTiter-Glo ATP luminescence.
A short description of test [5]: viability loss in pontine glioma line – cell-based, SU-DIPG-XXV, MIPE5.0, CellTiter-Glo, qHTS, dose response (AID 1347065; cut-off not given, nearly all actives have AC50 up to about 26 µM;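 further: cells exposed to compound for 48 hours before ATP readout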). To be noted: CellTiter-Glo ATP luminescence.
A short description of test [6]: growth inhibition of DIPG cells – cell-based, MIPE4.0 library, CellTiter-Glo luminescence, qHTS (AID 1347066).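 Further: cells exposed to compound for 48 hours before readout.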 The settings on record: SU-DIPG-VI viability, CellTiter-Glo ATP luminescence.
Test [7] has as its target ATP-dependent translocase ABCB1 (Homo sapiens) (UniProt P08183). Briefly: P-glycoprotein substrate transport blockade – cell-based (AID 377; in the data active means fluorescence slope change above about 50%). To be noted: MDR1-expressing cells, fluorescent substrate accumulation slope; stronger effect = higher value; concentration not given here.
Test [8] can be described thus: viability loss in pontine glioma line – cell-based, SU-DIPG-XIII, MIPE5.0, CellTiter-Glo, qHTS, dose response (AID 1347064; cut-off not given, nearly all actives have AC50 up to about 23 µM). The settings on record: CellTiter-Glo ATP luminescence.
The nature of test [9]: JHH-DIPG-1 glioma cell viability, MIPE5.0 library, CellTiter-Glo luminescence, qHTS (AID 1347067; cut-off not given, nearly all actives have AC50 up to about 26 µM;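 further: cells exposed to compound for 48 hours before readout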). The settings on record: JHH-DIPG-1 glioma viability, CellTiter-Glo ATP luminescence.
A short description of test [10]: growth inhibition of DIPG cells – cell-based, MIPE5.0 library, qHTS (AID 1347068; cut-off not given, nearly all actives have IC50 up to about 30 µM). The settings on record: SU-DIPG-XXV viability. (In general: qHTS replaces the single test concentration by a dilution series.)
Test [11] relates to Hepatitis C virus NS3 helicase. As to the kind of experiment: blockers of NS3h binding to ssDNA – biochemical, fluorescence polarization, LOPAC1280 library, primary screen (AID 687035; in the data active means inhibition above about 37%). The settings on record: Purified HCV NS3 helicase, Cy5-dT15 ssDNA binding fluorescence polarization; stronger effect = higher value; concentration not given here. (Polarisation of emitted light reports the rotation of a fluorescent probe.)

Test [12] in a line: compounds altering Cy5-DNA-NS3h complex signal – biochemical, LOPAC1280, artefact control for HCV NS3 helicase inhibitor project (AID 687037; call rule not given here). The settings on record: Cy5-DNA-NS3h complex fluorescence interference counterscreen.

ATP-dependent translocase ABCB1 (Homo sapiens), sequence (P08183 whole entry, looked up): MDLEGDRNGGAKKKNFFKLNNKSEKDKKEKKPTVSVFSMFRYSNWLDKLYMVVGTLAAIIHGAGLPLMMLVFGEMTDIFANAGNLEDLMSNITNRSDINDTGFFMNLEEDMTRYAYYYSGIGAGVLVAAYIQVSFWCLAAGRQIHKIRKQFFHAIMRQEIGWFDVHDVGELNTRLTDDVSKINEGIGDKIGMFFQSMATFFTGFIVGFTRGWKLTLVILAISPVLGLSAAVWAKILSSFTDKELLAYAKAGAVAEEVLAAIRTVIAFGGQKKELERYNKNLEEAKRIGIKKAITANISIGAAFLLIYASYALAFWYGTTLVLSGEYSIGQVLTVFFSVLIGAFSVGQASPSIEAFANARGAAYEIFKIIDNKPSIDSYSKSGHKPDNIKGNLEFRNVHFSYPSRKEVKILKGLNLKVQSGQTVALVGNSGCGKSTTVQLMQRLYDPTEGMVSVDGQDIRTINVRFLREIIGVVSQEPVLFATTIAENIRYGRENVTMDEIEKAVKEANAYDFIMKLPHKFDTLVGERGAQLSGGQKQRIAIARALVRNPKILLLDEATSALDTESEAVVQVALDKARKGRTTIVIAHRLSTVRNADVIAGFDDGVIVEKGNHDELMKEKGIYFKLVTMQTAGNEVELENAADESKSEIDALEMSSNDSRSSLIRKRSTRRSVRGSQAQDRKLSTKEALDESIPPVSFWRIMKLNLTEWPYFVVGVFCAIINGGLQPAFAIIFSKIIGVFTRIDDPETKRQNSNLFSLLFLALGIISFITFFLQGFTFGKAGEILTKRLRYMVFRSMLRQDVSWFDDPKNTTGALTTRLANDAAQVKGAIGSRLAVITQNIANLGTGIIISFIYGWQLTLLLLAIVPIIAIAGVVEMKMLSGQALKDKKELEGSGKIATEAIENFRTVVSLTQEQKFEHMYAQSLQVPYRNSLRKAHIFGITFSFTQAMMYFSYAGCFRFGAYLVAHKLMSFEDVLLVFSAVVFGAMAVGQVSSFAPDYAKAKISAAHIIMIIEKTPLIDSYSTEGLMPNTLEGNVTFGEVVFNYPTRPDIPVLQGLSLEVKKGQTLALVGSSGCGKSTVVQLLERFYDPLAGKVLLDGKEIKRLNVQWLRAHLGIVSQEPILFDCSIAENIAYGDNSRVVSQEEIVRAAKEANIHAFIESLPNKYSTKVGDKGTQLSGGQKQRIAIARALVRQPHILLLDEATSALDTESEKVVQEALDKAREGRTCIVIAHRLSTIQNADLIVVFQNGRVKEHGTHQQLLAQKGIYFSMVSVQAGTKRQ

Turning to `O=c1cc(-c2ccccc2)oc2cc(O)c(O)c(O)c12`, the compound was called inactive in [1] and in test [2].
What is called AC50 is the concentration at which the activity in the assay is half-maximal. As for `COc1ccc(-c2coc3cc(O)cc(O)c3c2=O)cc1`, the AC50 in test [3] was 26.3 µM (active). The outcome in test [4], in [5] and in test [6] was inactive.
With `c1coc(CNc2ncnc3nc[nH]c23)c1`, the fluorescence slope change in test [7] is 8.8%. Further, the outcome in [3], in [1], in [4], in [2], in [8] and in [5] was inactive. Further, the call in test [6], in test [9] and in test [10] was inactive.
What is called inhibition is the drop in the measured response relative to a control, in per cent. With `NC(N)=NC(N)=Nc1ccccc1`, the inhibition in test [11] was -3%. For the same compound, the fluorescence ratio (interference) in test [12] is 1.
Regarding `Cc1cc(O)c2c(c1)C(=O)c1cc(O)cc(O)c1C2=O`, in test [11], the inhibition was 0%. Also, the fluorescence ratio (interference) in test [12] is 1. Moreover, the call in [1], in [4], in test [8] and in [6] was inactive.
Take `CN(C)CCN(Cc1cccs1)c1ccccn1`: the inhibition in test [11] is -1%. Besides, the fluorescence ratio (interference) in test [12] was 1.
Regarding `CN1C2CCC1CC(OC(=O)C(CO)c1ccccc1)C2` (stereo not given), the inhibition in test [11] was 0% and -1%. For the same compound, the fluorescence ratio (interference) in test [12] was 0.9 and 1.1. The compound was called inactive in [1], in test [4], in test [8], in test [5], in [6] and in [10].
Take `Nc1ccc(S(=O)(=O)Nc2ncccn2)cc1`: the result in [1], in test [4], in [2] and in test [6] was inactive.
For `O=C(/C=C/c1ccc(O)c(O)c1)OCCc1ccccc1`, the inhibition in test [11] is -2%. Besides, the fluorescence ratio (interference) in test [12] was 1.
Regarding `O=C(CCc1ccc(O)cc1)c1c(O)cc(O)cc1O[C@@H]1O[C@H](CO)[C@@H](O)[C@H](O)[C@H]1O`, the compound was called inactive in test [1], in test [4], in test [2], in test [8], in test [5] and in test [6]. The compound was classed as inactive in test [10].
Regarding `COc1cc(O)c2c(c1)C(=O)c1cc(C)cc(O)c1C2=O`, the result in test [1], in test [4] and in [6] was inactive.
Turning to `COc1ccc(-c2coc3cc(O)ccc3c2=O)cc1`, the outcome in [1], in test [4], in test [2] and in test [6] was inactive.
On to `C[N+](C)(C)CCO`, for which the inhibition in test [11] was -3%. Moreover, the fluorescence ratio (interference) in [12] is 1.
For `C1CCc2nnnn2CC1`, the fluorescence slope change in test [7] was 136% (active). Further, the inhibition in [11] was -2%. In test [12], the fluorescence ratio (interference) is 1.
Regarding `CC1=C(/C=C/C(C)=C/C=C/C(C)=C/C=C/C=C(C)/C=C/C=C(C)/C=C/C2=C(C)CCCC2(C)C)C(C)(C)CCC1`, the outcome in [1], in test [4], in test [6] and in test [10] was inactive.
Consider `OCc1ccccc1O[C@@H]1O[C@H](CO)[C@@H](O)[C@H](O)[C@H]1O`, for which the call in [3], in test [1], in [4], in test [2], in test [8] and in test [6] was inactive. Besides, the outcome in test [9] and in test [10] was inactive.
For the compound `OCC(O)C(O)C(O)CO` (stereo not given), the result in test [1], in [4], in test [2] and in test [6] was inactive.
